MITF TRPM1 HTS: MITF TRPM1 promoter activation in melanoma cells; SK-MEL-5 TRPM1-promoter luciferase, 24 h; % of positive control, neutral wells = 0; activation, % at 12.5 µM; 300,000 tested, 0.75% active;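 active = mean activation of at least 80% with every replicate also reaching 80%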
LGR2 inh: inhibitors of bursicon-induced Drosophila LGR2 receptor cAMP signaling. HEK293 LGR2, CRE-luciferase, bursicon-stimulated, 4 h. inhibition, % at 9.99 µM. 380,000 tested, 0.35% active. AID 720647;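 active = drop in luminescence signal, shown as inhibition above about 50% in the replicate tests, limit read from the data, passing the limit was not always enough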;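 also: agonist challenge used bursicon conditioned medium at about half maximal strength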
MITF TRPM1 inh: inhibitors of MITF-driven TRPM1 promoter in melanoma cells; SK-MEL-5 TRPM1 promoter luciferase, 24 h; inhibition, % at 12.5 µM; 330,000 tested, 0.83% active; AID 488899;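 active = mean inhibition across replicates of 60% or more, whatever share of single replicates reaches that level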
EBV LMP1 NFkB: reduces LMP1-driven NF-kappaB luciferase signal; 350,000 tested, 0.69% active; AID 504558; LMP1-induced NF-kappaB luciferase reporter cells, luminescence; inhibition, % at 12.5 µM; in the data active = inhibition above about 41%
TROY signal inh: TROY signaling inhibition | inhibition, % at 10 µM | AID 1347056 | 360,000 tested, 0.98% active | Q293 LMP1-TROYcd NF-kB luciferase reporter, 4 h;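 active = compounds whose plate-normalised and pattern-corrected inhibition of the luciferase reporter signal at the single screening dose is 50% or more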
TWEAK-Fn14 inh: TWEAK-Fn14 signaling inhibition | AID 1159606 | 360,000 tested, 2% active | TWEAK-stimulated Fn14 reporter cells, luciferase luminescence, 8 h | inhibition, % at 10 µM; in the data active = inhibition above about 50%
Numbers stand for hits; n = inactive; x = not tested or not shown. In the library only some 3% were active in any assay of this set; here they are far more common.

SMILES	MITF TRPM1 HTS	LGR2 inh	MITF TRPM1 inh	EBV LMP1 NFkB	TROY signal inh	TWEAK-Fn14 inh
CCn1c2ccccc2c2cc(/C=N/NC(=O)c3cc(O)cc(O)c3)ccc21	n	n	n	66	n	n
FC(F)(F)c1ccc(N2CCN(c3ncnc4c3nnn4Cc3ccccc3Cl)CC2)cc1	n	x	n	n	n	n
C[C@@H]1CN([C@H](C)CO)C(=O)Cc2cc(NC(=O)c3ccncc3)ccc2O[C@H]1CN(C)CC1CCCCC1	x	n	x	x	x	x
CCCCC#Cc1ccc2c(c1)COc1c3ccccc3nn1-2	n	x	n	n	n	n
CSc1ccccc1NC(=O)CN(C1CCCCC1)S(C)(=O)=O	x	x	n	n	n	n
Cc1cc(NC(=O)CCS(=O)(=O)c2nc(-c3ccccc3)cc(C(F)(F)F)n2)no1	x	x	84.7	n	56.2	53.9
C[C@@H]1CCCCO[C@H](CN(C)Cc2ccccc2)[C@H](C)CN([C@H](C)CO)C(=O)c2cc(NC(=O)NC3CCCCC3)ccc2O1	x	n	x	x	x	x
Cc1ccc(S(=O)(=O)N2CCOc3ccccc32)c(C)c1NS(C)(=O)=O	n	n	n	n	n	95
CCCCNc1ccc2c(c1)C1CC2CCN1C(=O)OCc1ccccc1 (stereo unspecified)	125	n	n	n	n	n
Cn1cc(C(=O)O)c(-c2ccc3c(c2)OCCCO3)n1	n	n	n	n	n	n
Cc1cc(Br)cn2c(Cc3ccccc3)c(-c3ccco3)nc12	x	n	x	x	n	85
CN1CCN(C(=O)C[C@@H]2CC[C@@H]3[C@H](COc4ccc(NC(=O)C5CCOCC5)cc4C(=O)N3C)O2)CC1	x	n	x	x	x	x
CCCN1C(=O)C2(SC(NC(C)=O)=NN2C(C)=O)c2cc(C)cc(C)c21 (stereo unspecified)	x	n	n	54	n	n
O=C(CCN1C(=O)c2ccccc2C1=O)Oc1ccc2ccccc2c1	n	x	n	n	n	n
CCOC(=O)c1sc(N/N=C/c2ccccc2)nc1C	n	n	n	n	n	n
COc1c(Cl)cc(Cl)cc1C(=O)Nc1ccc(C(=O)O)cc1	n	n	n	n	n	n
Cc1cc(/C=N/n2cnnc2)c(C)n1-c1ccc(OCc2ccc(Cl)cc2)cc1	n	n	n	n	n	63.1
COc1ccc2c3c(n(C)c2c1)[C@H](CO)N(C(C)=O)CC31CCN(C(=O)c2ccccc2)CC1	x	n	x	x	x	x
N#CCCN(C(=O)CCl)c1cccc(Cl)c1	n	x	n	45	n	n
O=C(CC(=O)c1ccccc1)Nc1ccc(Cl)cc1	111	n	n	n	n	n
CCc1c(C2(O)CCCCC2)[nH]c2cc(C(F)(F)F)ccc12	n	x	n	n	51	n
COc1ccc2c3c([nH]c2c1)[C@H](CO)N(Cc1ccncc1)CC31CCN(Cc2ccc(-c3ccccn3)cc2)CC1	x	n	x	x	x	x
COCC(=O)N[C@@H]1C=C[C@H](CC(=O)NCc2ccccc2OC)O[C@@H]1CO	x	n	x	x	x	x
COc1ccccc1C#Cc1cnc2c(c1)C(=O)N([C@H](C)CO)C[C@@H](C)[C@H](CN(C)C(=O)CC1CC1)O2	x	n	x	x	x	x
COc1ccc(Nc2nc(-c3ccccc3)nc3ccccc23)cc1	n	n	n	n	n	n
SMILES	MITF TRPM1 HTS	LGR2 inh	MITF TRPM1 inh	EBV LMP1 NFkB	TROY signal inh	TWEAK-Fn14 inh
Cn1ccnc1SCC(=O)c1cccc(C(F)(F)F)c1	89	n	n	n	n	n
C#Cc1cccc(Nc2nc(NC(C)C)nc3ccsc23)c1	x	n	x	x	n	53
O=C(CSc1cccc2cccnc12)N/N=C/c1ccc(O)cc1	n	n	n	n	n	n
CC(C)(C)c1cc(/C=C2\NC(=O)NC2=O)cc(C(C)(C)C)c1O	n	n	n	n	n	n
Cc1ccc(C(=O)NC2CCCCC2)cc1	87.6	n	n	n	n	n
CC(=O)NNc1ncnc2c1cnn2-c1ccc(C)cc1	n	n	n	n	n	n
CCCCCCc1cc2cc(-c3nnc(-c4ccccc4O)o3)c(=O)oc2cc1O	n	x	n	n	n	55
CCOc1ccccc1NC(=O)CSc1nc2nc(-c3cccs3)cc(C(F)(F)F)c2c(=O)[nH]1	n	n	n	n	62.7	n
Oc1ccc(Nc2ncnc3scc(-c4ccccc4)c23)cc1	n	n	n	n	n	63
CC(=O)Nc1ccc(NC(=O)CN(C)CC(=O)Nc2ccccc2Br)cc1	n	n	n	n	n	n
CCOc1cc(/C=C/C(=O)c2ccc(C)cc2)ccc1OCC(=O)N(C)C	n	n	n	n	n	58.7
CC1(C)Cc2c(sc3c2c(=O)n(Cc2ccccc2)c2nncn32)CO1	n	x	n	54	n	n
Cc1ccc(S(=O)(=O)N2CC=C(c3c(C)n(C)c4ccccc34)CC2)cc1	n	n	n	n	71	n
Cc1cccc(C2c3[nH]c4ccccc4c3CCN2Cc2cccn2-c2ncccn2)c1 (stereo unspecified)	n	n	n	n	n	n
CC(=NNc1ccc([N+](=O)[O-])cn1)c1ccccc1	92.1	n	n	n	n	n
CO[C@@H]1CN(C)C(=O)c2cc(NC(=O)C3CCC3)ccc2OC[C@H](C)N(Cc2nccs2)C[C@@H]1C	x	n	x	x	x	x
O=C(c1ccc(Cn2cc(Br)cn2)o1)N1N=C(C(F)F)CC1(O)C(F)F (stereo unspecified)	n	x	n	n	n	n
CC1Cc2ccccc2N1c1ncnc(N)c1[N+](=O)[O-] (stereo unspecified)	n	64	n	76	68	93
O=C(CN(C1CCCCC1)S(=O)(=O)c1ccccc1)NCC1CCCO1 (stereo unspecified)	n	n	n	n	n	n
C[C@@H]1CCCCO[C@H](CN(C)CC2CCCCC2)[C@@H](C)CN([C@H](C)CO)C(=O)c2cc(NS(=O)(=O)c3cccs3)ccc2O1	x	n	x	x	x	x
CS(=O)(=O)c1ccccc1-c1nnc(NC(=O)c2ccc(S(=O)(=O)N3CCCC3)cc2)o1	n	n	n	n	70	n
CCCC(=O)Nc1ccc2c(c1)OC[C@H](C)N(C(=O)CN(C)C)C[C@@H](C)[C@H](OC)CN(C)C2=O	x	n	x	x	x	x
O=C(CCCc1ccccc1)c1ccc2c(c1)OCCO2	n	101	77	61	88	102
O=C(C[C@H]1C[C@H]2c3cc(NC(=O)Cc4ccncc4)ccc3O[C@H]2[C@@H](CO)O1)NCc1cccnc1	x	n	x	x	x	x
O=C(C[C@H]1C=C[C@@H](NC(=O)CCN2CCCCC2)[C@H](CO)O1)Nc1ccccc1	x	n	x	x	x	x
SMILES	MITF TRPM1 HTS	LGR2 inh	MITF TRPM1 inh	EBV LMP1 NFkB	TROY signal inh	TWEAK-Fn14 inh
CCc1nnc(NC(=O)c2ccc(S(=O)(=O)N(CCOC)CCOC)cc2)o1	n	x	n	n	n	n
Cc1cc(SCC(=O)c2ccccc2)n2ncc(-c3ccccc3)c2n1	n	n	n	n	n	n
CC1Cc2cc(-c3csc(NC(=O)Cc4cccs4)n3)ccc2N1S(C)(=O)=O (stereo unspecified)	n	x	n	n	75	101
CC(C)c1ccc(CNc2ccc([N+](=O)[O-])cn2)cc1	89	n	n	n	n	n
COc1cc2c(c3oc(-c4ccccc4)cc(=O)c13)C=CC(C)(C)O2	n	n	n	n	n	64
CC1CCCC(NC(=O)NC(=O)CCl)C1C (stereo unspecified)	n	n	71	n	n	n

Source: PubChem BioAssay
